Experimental data as given in PubChem BioAssay (NCATS).
Where “and” joins values, the source holds several entries; their conditions need not be identical. Identical values can stand only once. Inconclusive results are not listed. Unmarked numbers belong to inactive results. Calls of active or inactive are those of the source. Calls come from the whole dose curve; as a rule, active = well fitted activation curve with a large enough effect; inconclusive = small, poorly fitted or top-dose-only effect; inactive = no such curve, though single readings can be large or run the other way.

The compounds below were run against Cellular tumor antigen p53 (Homo sapiens) (UniProt P04637) (assay: Primary qHTS for small molecule compounds that upregulate eGFP-tagged delta133p53alpha (in N-terminal) cells. (AID 2060322; note: nearly all actives have a fitted effect of over 75% in size;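 for activation: cells pre-induced with doxycycline then dosed without doxycycline; series mostly up to about 56 µM; 0% = DMSO vehicle and 100% = reference activator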)). Details: NCI-H358 eGFP-delta133p53alpha fluorescence, 24 h; activation: hits give high values.
Summary of the method: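 NCI-H358 cells pre-induced 24 h with 10 ng/ml doxycycline for eGFP-delta133p53alpha, plated dox-free and exposed 24 h at 37C to titrated compounds. Fixed, Hoechst-stained; gated GFP peak intensity by laser scanning cytometry, normalized to DMSO (0%) and 57.5 uM 5-azacytidine (100%).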
Potency is the fitted concentration of half-maximal effect.

Sequence of Cellular tumor antigen p53 (Homo sapiens) (P04637 whole entry, looked up): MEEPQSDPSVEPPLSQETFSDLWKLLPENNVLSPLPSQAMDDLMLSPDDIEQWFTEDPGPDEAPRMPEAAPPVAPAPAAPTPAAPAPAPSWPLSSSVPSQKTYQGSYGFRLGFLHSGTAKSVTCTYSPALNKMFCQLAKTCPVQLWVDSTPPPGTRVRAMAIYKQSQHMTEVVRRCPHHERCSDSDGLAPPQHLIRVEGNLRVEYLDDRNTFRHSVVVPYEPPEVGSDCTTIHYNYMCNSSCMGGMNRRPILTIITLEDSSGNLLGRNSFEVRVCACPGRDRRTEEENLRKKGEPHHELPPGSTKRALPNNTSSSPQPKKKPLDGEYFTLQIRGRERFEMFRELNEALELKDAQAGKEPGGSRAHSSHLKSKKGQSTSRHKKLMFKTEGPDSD

Row | SMILES | Potency | activation
1 | Nc1ccc(Cl)cc1N | 22.4 µM (active) | –
2 | O=C1CN2CCOC2(c2ccccc2Cl)c2cc(Cl)ccc2N1 (stereo not given) | – | 14.2%
3 | COc1cc2cc(c1Cl)N(C)C(=O)C[C@H](OC(=O)C(C)C)[C@]1(C)O[C@H]1[C@H](C)[C@@H]1C[C@@](O)(NC(=O)O1)[C@H](OC)C=CC=C(C)C2 | – | 0.447%
4 | CN1C[C@@H](NS(=O)(=O)N(C)C)C[C@@H]2c3cccc4c3c(cn4C)C[C@H]21 | – | 14.1%
5 | COc1cccc2c1[C@]13CCN(CC4CC4)[C@H](C2)[C@]1(OC)CCC(=O)C3 | – | -12%
6 | Nc1nc(N)nc(NC2CC2)n1 | – | 5.02%
7 | O=c1oc2ccccc2c(O)c1Cc1c(O)c2ccccc2oc1=O | 17.4 µM (active) | –
8 | c1ccc2c(c1)sc1ccccc12 | – | -5.02%
9 | CC(C)(O)C=CC(=O)[C@](C)(O)[C@H]1[C@H](O)C[C@]2(C)[C@@H]3CC=C4[C@@H](C=C(O)C(=O)C4(C)C)[C@]3(C)C(=O)C[C@@]12C | 34.3 µM (active) | –
10 | Cc1cccc(Cc2cnc[nH]2)c1C | – | -0.837%
11 | NCc1cccnc1 | – | 6.21%
12 | ClCCN1CCCC1 | – | 4.18%
13 | CC(Cc1ccccc1)NCCn1cnc2c1c(=O)n(C)c(=O)n2C (stereo not given) | – | 9.6%
14 | Cc1c(Cl)c(=O)oc2cc(OP(=O)(OCCCl)OCCCl)ccc12 | – | -15.9%
15 | C=CC[C@]1(O)CC[C@H]2[C@@H]3CCC4=CC(=O)CCC4=C3C=C[C@@]21C | – | -4.18%
16 | CC(=O)OC1(c2ccccc2)CCN(CCc2ccccc2)CC1 | – | -10.7%
17 | CCOC(=O)C(c1c(O)c2ccccc2oc1=O)c1c(O)c2ccccc2oc1=O | – | -3.95%
18 | C1CN2CCC1CC2 | – | -19.2%
19 | NC(=O)c1cc([N+](=O)[O-])cc([N+](=O)[O-])c1 | – | 0.837%
20 | C[C@@H]1CC[C@H]2[C@@H](C)C(=O)O[C@@H]3O[C@@]4(C)CC[C@H]1[C@]32OO4 | – | 5.37%

Row | SMILES | Potency | activation
21 | CN1CCN(C(=O)O[C@H]2c3nccnc3C(=O)N2c2ccc(Cl)cn2)CC1 | – | 11.9% and -19.6%
22 | Cc1ccc2c(c1)C1CN(C)CCC1N2 (stereo not given) | – | 0.837%
23 | Nc1ccccc1C(=O)OCC(O)CO (stereo not given) | – | -5.02%
24 | CCN(CC)Cc1nccn1-c1ccc([N+](=O)[O-])cc1C(=O)c1ccccc1Cl | – | -4.18%
25 | CC(C)(C)[C@]1(O)C[C@@H]2OC(=O)C[C@@]23C(=O)O[C@@H]2OC(=O)[C@H](O)C213 (stereo not given in full) | – | 7.05%
26 | CCN(CC)CCOC(=O)C(O)(c1ccccc1)c1ccccc1 | – | 20.9%
27 | CCC(OC(C)=O)C(CC(C)NC)(c1ccccc1)c1ccccc1 (stereo not given) | 28.5 µM (active) | –
28 | C=CCC1=C(C)C(OC(=O)C2C(C=C(C)C)C2(C)C)CC1=O (stereo not given) | – | 18.6%
29 | C[C@@H]1CC2=CC(=O)CC[C@@H]2[C@H]2CC[C@@]3(C)[C@@H](CC[C@]3(C)O)[C@@H]21 | – | -3.35%
30 | OC(c1ccccc1)(c1ccccc1)C1CCNCC1 | – | -13.4%
31 | Cc1ncc2n1-c1ccc(Cl)cc1C(c1ccccc1F)=NC2 | – | -27.7%
32 | CC[C@H]1C=CC=CC[C@@H](C)[C@H](O)[C@@](C)(O)C(=O)[C@@H](C)[C@H](O)[C@@H](C)C(=O)[C@@H](C)[C@H](O)[C@@H](C)C=CC(=O)O[C@@H]2[C@@H](C)[C@H](CC1)O[C@]1(CC[C@H](C)[C@H](C[C@@H](C)O)O1)[C@H]2C | – | 11.3%
33 | COc1cc(CC(C)N)cc(OC)c1OC (stereo not given) | – | -10.7%
34 | COC1CC(=C(c2cccs2)c2cccs2)C[N+](C)(C)C1 (stereo not given) | – | -5.86%
35 | C[C@H]1CCCC=CC2C[C@H](O)C[C@@H]2[C@H](O)C=CC(=O)O1 (stereo not given in full) | – | 23.5%
36 | C[C@]12CCC(=O)C=C1CC[C@@H]1[C@H]3CC[C@](C)(O)[C@@]3(C)CC[C@@H]12 | 50.9 µM (active) | –
37 | CCN[C@@H](C)Cc1ccccc1 | – | -10.7%
38 | COP(=S)(OC)Oc1cc(Cl)c(Cl)cc1Cl | – | -17.5%
39 | COc1cc(CC(C)N)cc2c1OCO2 (stereo not given) | – | 6.21%
40 | Nc1ccc([N+](=O)[O-])cc1 | – | 28.8%
